Screens from PubChem BioAssay.
Rows were chosen to be rich in hits. Some 2.9% of all compounds tested hit in one or more screens of this group.
Nrf2 activator: qHTS of Nrf2 Activators; 410,000 tested, 0.31% active; AID 624171, 2012; AREc32 ARE-luciferase reporter (MCF7-derived line), luminescence, 24 h; Potency, µM (top dose mostly 46.1 µM), inactives show top-dose activation, hits mostly activators; also: % of control where 0% means no effect; nearly all actives have a fitted effect of over 65% in size
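AREc32 cells carrying an ARE-driven firefly luciferase, 1000 cells/well in OPTI-MEM with 5% FBS, dosed after overnight attachment and incubated 24 hr at 37 deg C. Steady-Glo luminescence read after 30 min at RT.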
ATXN2 expr inh: Primary qHTS for Inhibitors of ATXN expression | HEK-293 ATXN2-luciferase reporter, luminescence, 24 h | 360,000 tested, 0.72% active | AID 1745845, 2022 | Potency, µM (titrated, usually from 57 µM), for the others: at the top dose activity change, negative = inhibition, hits mostly inhibitors; also: % is scaled to controls: 0 for no effect and ±100 for the full control effect; nearly all actives have a fitted effect of over 55% in size
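ATXN2-luciferase reporter cells (luciferase flanked by upstream and downstream ATXN2 gene portions) were treated 24 h at 37 °C with compounds at up to 57 uM. SteadyGlo luminescence gave expression; GF-AFC fluorescence gave viability.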
Nrf2 block: Nrf2 qHTS screen for inhibitors. Potency, µM (doses to about 46 µM), inactives show top-dose activity change, negative = inhibition, hits mostly inhibitors. A549 ARE-Fluc reporter, luciferase luminescence, 18-24 h. 360,000 tested, 2.1% active; also: % is scaled to controls: 0 for no effect and ±100 for the full control effect; nearly all actives have a fitted effect of over 60% in size
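Nrf2 activity is the BugLite luminescence, read 15 min after reagent at room temperature, following CellTiter-Fluor cytotoxicity readout (30 min, 37C). Compound titrations were applied for 18-24 h to 5000 A549 ARE_Fluc cells/well in 5% FBS OPTI-MEM.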
A549 viability: Nrf2 qHTS screen for inhibitors: counterscreen for cytotoxicity. A549 ARE-Fluc cells, CellTiter-Fluor viability, 18-24 h. Potency, µM (doses to about 46 µM), without a hit: top-dose activity change, negative = cytotoxicity, usual class: inhibitors. 390,000 tested, 0.16% active. AID 504648, 2011; also: % is scaled to controls: 0 for no effect and ±100 for the full control effect
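A549 ARE_Fluc cells in 5% FBS OPTI-MEM were exposed to compounds in concentration-response for 18-24 h at 37 deg C. Viability was read by CellTiter-Fluor fluorescence (Ex 405/Em 525) after 30 min, before the luciferase read.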
S2 tox: Viability Counterscreen for Primary qHTS for Inhibitors of ATXN expression. S2 cells (HEK-293 line with an ATXN2-luciferase reporter) viability, CellTiter-Fluor protease fluorescence, 24 h. AID 651635, 2014. 400,000 tested, 0.49% active. Potency, µM (titrated, usually from 56.7 µM), most hits filed as cytotoxic; also: nearly all actives have a fitted effect of over 40% in size
Starred values were filed as active, the others as inactive; [ ] = dose if it differs, or a comment. Calls follow the shape of the dose curve; as a rule, active = well fitted curve in the direction sought with a large enough effect; inconclusive = small, poorly fitted or top-dose-only effect, or another doubt; inactive = no such curve, though single readings can be large; an effect the other way counts as inactive or inconclusive. Potency is read from the fitted curve at half-maximal effect.

`Cc1ccc(-n2nc(C)c3c2C(Br)C(C)(C)CC3=O)nc1` (stereo not drawn) gave Nrf2 activator 12%, ATXN2 expr inh -6%, Nrf2 block 7.3µM*, A549 viability -14% and S2 tox inactive.
`Cc1ccc(NC(=O)c2ccc3c(=O)n4c(nc3c2)CCCCC4)cc1F` gave Nrf2 activator 8%, ATXN2 expr inh -28%, Nrf2 block 18µM*, A549 viability inconclusive and S2 tox inconclusive.
For Cc1cccc(C(=O)OCC(=O)c2c(N)n(CC(C)C)c(=O)n(C)c2=O)c1O the results were Nrf2 activator 0%, ATXN2 expr inh -16%, Nrf2 block 18µM*, A549 viability -15% and S2 tox inactive.
`Cc1cccc(-c2nc(SCC(=O)Nc3ccc4c(c3)OCCO4)c(-c3ccccc3)[nH]2)c1` gave Nrf2 activator 1%, ATXN2 expr inh -33%, Nrf2 block inconclusive, A549 viability -26% and S2 tox inconclusive.
`Cc1ccc(NC(=O)c2cn(-c3ccccc3)nc2-c2ccccc2)cc1` gave Nrf2 activator 4%, ATXN2 expr inh -8%, Nrf2 block 19%, A549 viability 10% and S2 tox inactive.
Screening COc1ccc2[nH]c3c(N4CC(C)OC(C)C4)ncnc3c2c1 (stereo not drawn) returned Nrf2 activator 4%, ATXN2 expr inh -31%, Nrf2 block -18%, A549 viability -4% and S2 tox inactive.
`COc1ccc(NC(=O)Nc2ccccc2)cc1S(=O)(=O)N1CCCCC1` gave Nrf2 activator 1%, ATXN2 expr inh -12%, Nrf2 block -25%, A549 viability -3% and S2 tox inactive.
CC(CCc1ccccc1)NC(=O)CN1CCN(c2ccccc2)CC1 (stereo not drawn) was read as Nrf2 activator 0%, ATXN2 expr inh -14%[11.3 µM], Nrf2 block -12%, A549 viability 1% and S2 tox inactive.
For Cc1ccc(C)c2c1c1ccccc1n2C the results were Nrf2 activator 2%, ATXN2 expr inh 4%, Nrf2 block 0%, A549 viability -5% and S2 tox inactive.
For Cc1nn(-c2ccccc2)c(Cl)c1CN(C(=O)CCl)c1cccc2ccccc12 the results were Nrf2 activator -3%, ATXN2 expr inh inconclusive, Nrf2 block -25%, A549 viability -17% and S2 tox 28µM*.
For Cc1noc(C)c1C(=O)N1CCN(c2ccc(OCc3ccccc3)cc2)CC1 the results were Nrf2 activator 0%, Nrf2 block 21µM*, A549 viability -2% and S2 tox inconclusive.
`COc1cc2cc(C(=O)N(C)Cc3ccccc3)[nH]c2cc1OC` gave Nrf2 activator 0%, ATXN2 expr inh 2%, Nrf2 block 5%, A549 viability 3% and S2 tox inactive.
COc1cc2nc(C3CCC3)nc(N3CCN(c4ccccc4OC)CC3)c2cc1OC was read as Nrf2 activator -2%, ATXN2 expr inh -19%, Nrf2 block 18µM*, A549 viability inconclusive and S2 tox inconclusive.
Screening Cc1ccc(O)c(NC(=O)CSc2n[nH]c(C)c2[N+](=O)[O-])c1 returned Nrf2 activator 11µM*, ATXN2 expr inh 2%, Nrf2 block 6%, A549 viability 0% and S2 tox inactive.
`C=CCN1C(=O)C(CC(=O)Nc2ccc(OCCC)cc2)N(CCCN2CCN(Cc3ccccc3)CC2)C1=S` (stereo not drawn) gave Nrf2 activator -3%, ATXN2 expr inh inconclusive, Nrf2 block 18µM*, A549 viability inconclusive and S2 tox inconclusive.
For O=C(C1CCCN(c2ncnc3c2nc2n3CCCCC2)C1)N1CCN(c2ccccc2)CC1 (stereo not drawn) the results were Nrf2 activator 0%, Nrf2 block 3%, A549 viability -2% and S2 tox inactive.
Cc1ccc(OCC(=O)Nc2ccc(N3CCN(C(=O)c4ccco4)CC3)cc2)cc1 was read as Nrf2 activator 0%, ATXN2 expr inh -25%, Nrf2 block 21µM*, A549 viability 1% and S2 tox inactive.
COCCN=C1N[C@@H](c2cccc(C(F)(F)F)c2)C(C(=O)OC)=C(C)N1Cc1ccccc1 was read as Nrf2 activator 1%, ATXN2 expr inh inconclusive, Nrf2 block 12%, A549 viability -6% and S2 tox inconclusive.
For O=C(Nc1ccc2c(c1)OCCO2)c1ccc(Cl)c(S(=O)(=O)N2CCOCC2)c1 the results were Nrf2 activator 1%, ATXN2 expr inh 8%, Nrf2 block -13%, A549 viability -14% and S2 tox inactive.
COc1ccc(CCNc2nc(-c3sc(C)nc3C)cs2)cc1OC was read as Nrf2 activator 0%, ATXN2 expr inh inconclusive, Nrf2 block 21µM*, A549 viability inconclusive and S2 tox inconclusive.
Screening CCc1ccc(CN(Cc2ccco2)C(=O)c2cc(-c3ccc(C)c(F)c3)on2)cc1 returned Nrf2 activator 0%, Nrf2 block 16µM* and A549 viability -3%.
Screening CCCn1c2c(c(=N)c3c1CCC3)CCC2 returned Nrf2 activator -1%, ATXN2 expr inh -16%, Nrf2 block 7.3µM*, A549 viability -17% and S2 tox inactive.
C[C@]12c3[nH]c4ccccc4c3CCN1C(=O)C(CC(=O)NCC13CC4CC(CC(C4)C1)C3)C[C@@H]2C(=O)N1CCCCC1 (stereo partly drawn) was read as Nrf2 activator -1%, ATXN2 expr inh inconclusive, Nrf2 block 16µM*, A549 viability -13% and S2 tox inconclusive.
O=C1NC(=O)C2(CCc3ccccc32)N1 (stereo not drawn) was read as Nrf2 activator 0%, ATXN2 expr inh -2%, Nrf2 block -11%, A549 viability -6% and S2 tox inactive.
For COc1ccc(-c2[nH][nH]c(=O)c2NC(=O)c2ccccn2)cc1 the results were Nrf2 activator 2%, ATXN2 expr inh 5% and S2 tox inactive.
CCn1c(=S)sc2c(=O)n(CC(=O)Nc3ccccc3)c(C)nc21 was read as Nrf2 activator 0%, ATXN2 expr inh -19%, Nrf2 block -23%, A549 viability -4% and S2 tox inactive.
Screening O=S(=O)(Nc1nc2ccccc2nc1Cl)c1ccccc1 returned Nrf2 activator 0%, Nrf2 block inconclusive, A549 viability -3% and S2 tox inactive.
For Cc1ccc(NC(=O)c2ccc(OC(F)(F)F)cc2)cc1S(=O)(=O)N(C)C the results were Nrf2 activator 4%, ATXN2 expr inh -26%, Nrf2 block 12µM*, A549 viability -6% and S2 tox inactive.
Screening CCCCC[n+]1cccc2c3ccccc3ccc21 returned Nrf2 activator 0%, ATXN2 expr inh inconclusive, Nrf2 block inconclusive, A549 viability inconclusive and S2 tox inactive.
Screening Cc1ccc(S(=O)(=O)N2CCC(C)CC2)cc1C(=O)NCCN1CCOCC1 returned Nrf2 activator 3%, ATXN2 expr inh -5%, Nrf2 block -24%, A549 viability 0% and S2 tox inactive.
